# HTR5A inv ctr: inverse agonist of human HTR5A in OPRM1-OPRD1 counter-screen; inhibition, % at 9.3 µM; 340,000 tested, 0.083% active; HTR5A cell line, luminescence, inverse agonism; AID 504634; P47898; in the data active = inhibition mostly above about 23%, no sharp cut-off; inactive = mostly below about 18%;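 note: 0% = cells with DMSO and 100% = no-cell wells with DMSO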
# OPRM1-OPRD1 inv: mu-delta opioid heterodimer inverse agonism; P35372+P41143; cell-based MOR-DOR heterodimer luminescence; inhibition, % at 9.3 µM; 340,000 tested, 0.21% active; in the data active = inhibition above about 22%, passing the limit was not always enough;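 note: 0% = cells with DMSO and 100% = wells without cells with DMSO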
# Target sequence (P35372 whole entry, looked up): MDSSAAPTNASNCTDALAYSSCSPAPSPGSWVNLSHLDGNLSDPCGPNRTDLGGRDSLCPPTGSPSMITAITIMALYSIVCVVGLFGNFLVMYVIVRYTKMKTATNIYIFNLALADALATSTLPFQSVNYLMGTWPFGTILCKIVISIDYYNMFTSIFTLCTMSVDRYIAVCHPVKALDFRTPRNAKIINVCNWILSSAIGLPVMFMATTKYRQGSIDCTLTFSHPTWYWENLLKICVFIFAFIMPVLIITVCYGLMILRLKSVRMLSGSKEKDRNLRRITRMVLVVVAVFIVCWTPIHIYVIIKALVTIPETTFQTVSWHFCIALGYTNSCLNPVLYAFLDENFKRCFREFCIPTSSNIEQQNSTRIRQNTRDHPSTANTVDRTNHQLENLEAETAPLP
# Target sequence (P41143 whole entry, looked up): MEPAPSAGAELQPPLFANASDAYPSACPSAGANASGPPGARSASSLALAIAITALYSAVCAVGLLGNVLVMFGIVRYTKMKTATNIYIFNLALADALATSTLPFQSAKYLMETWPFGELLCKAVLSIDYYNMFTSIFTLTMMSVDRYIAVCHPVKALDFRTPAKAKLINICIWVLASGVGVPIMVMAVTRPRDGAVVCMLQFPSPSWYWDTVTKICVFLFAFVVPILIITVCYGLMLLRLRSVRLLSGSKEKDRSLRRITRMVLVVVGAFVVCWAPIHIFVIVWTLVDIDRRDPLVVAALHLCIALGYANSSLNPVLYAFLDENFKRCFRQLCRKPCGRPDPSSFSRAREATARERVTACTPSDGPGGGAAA
# HTR5A ag: HTR5A agonism, opioid heterodimer counter-screen; HTR5A agonist assay, luminescence, cell-based; activation, % at 9.3 µM; P47898; 340,000 tested, 0.61% active; in the data active = activation mostly above about 9.5%, no sharp cut-off; inactive = mostly below about 7.6%;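 note: 0% = cells with vehicle only and 100% = reference agonist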
# OPRM1-OPRD1 ag: agonists of human mu-delta opioid receptor heterodimerization; P35372+P41143; AID 504326; 340,000 tested, 0.3% active; activation, % at 9.3 µM; cells, OPRM1-OPRD1 heterodimerization, luminescence; in the data active = activation above about 18%;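 note: 0% = vehicle-treated cells and 100% = reference agonist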
# The depositor's hits bear a star. The list is not random: actives were taken first. Their share in the collection is about 1.1%.
SMILES,HTR5A inv ctr,OPRM1-OPRD1 inv,HTR5A ag,OPRM1-OPRD1 ag
O=C(NNC(=S)Nc1ccc(Br)cc1)c1ccccc1,11,16,-6,-2
COc1nc(OC)nc(N2CCC(NC(=O)C(Cc3ccc(C(C)C)cc3)NC(C)=O)CC2)n1 (stereo not given),20,11,11*,-2
CC(=O)Nc1ccc(C(=O)OCC(=O)c2ccc(S(=O)(=O)N3CCCCC3)cc2)cc1,-8,-18,-3,3
COc1cc(C(=O)O)cc(NC(=O)c2ccco2)c1OC,-39,16,12*,-3
Cc1ccc([N+](=O)[O-])cc1NC(=O)C(C)NS(=O)(=O)c1ccc(F)cc1 (stereo not given),16,5,-6,-1
CCCCn1c(CCC(=O)O)nc2cc(S(=O)(=O)N3CCCC3)ccc21,-30,9,8.3*,-2
COc1ccc(NC(=O)Cc2nnc(SCC(=O)NC3CCCC3)n2C)cc1,3,7,1,-1
O=C(NCc1cccc(F)c1F)C1CCC(=O)N(C2CC2)C1 (stereo not given),4,18,10*,-5
Cc1cc(NC(=S)N(Cc2ccc(Br)cc2)Cc2ccc(C(=O)O)cc2)ccc1Cl,-34,11,12*,-2
CCOC(=O)C1=C(O)/C(=C/c2ccc(-c3ccccc3C(=O)O)o2)SC1=Nc1ccc(C)cc1,-14,5,13*,-1
COC(=O)c1cc(NS(=O)(=O)c2ccc(N3CCOCC3)c(NC(C)=O)c2)cc(C(=O)OC)c1,1,16,4,-3
CC1CCN(C(=O)COC(=O)c2cccc(NS(=O)(=O)c3ccccc3)c2)CC1,-7,5,2,-1
CCOC(=O)C1CCCN(C(=O)C2c3ccccc3Oc3ccccc32)C1 (stereo not given),14,2,12*,0
O=C(CCCOc1ccccc1)Nc1ccc(Cl)c(S(=O)(=O)N2CCOCC2)c1,-5,-10,1,2
COc1ccccc1N/C=C(\C#N)c1nc2ccccc2[nH]1,-36,-27,13*,4
Cc1ccc(/C=N/NC(=O)CSc2nnc(-c3ccc(Cl)cc3)n2-c2ccccc2)o1,-49,-90,14*,17
CCC(Sc1ccc2nnc(CCNS(=O)(=O)c3ccc(OC)cc3)n2n1)C(=O)OC (stereo not given),-36,4,4,-1
CCOc1cccc2sc(N(CCN(C)C)C(=O)/C=C/c3cccs3)nc12,-46,-10,13*,2
Cc1cccc(C(=O)O/N=C2\CCCc3ccccc32)c1,-34,-6,13*,1
COc1cc(C(=O)NCc2ncccc2C)ccc1OC1CCN(C(C)=O)CC1,8,14,8,-3
O=C(CCn1cnnn1)NC1CCCN(Cc2ccccc2F)C1 (stereo not given),26,17,3,-3
O=C(CCC(=O)OCC(=O)c1ccc(Br)cc1)NC1CCCCC1,-11,17,2,-3
CCOc1ccc(C(=O)NCc2cccnc2)cc1[N+](=O)[O-],-18,19,7,-4
CC(C)[C@H](NC(=O)OCc1ccccc1)C(=O)NCc1ccccc1,-32,7,12*,-1
CCCCn1c(=N)n(CC(O)COc2ccccc2)c2ccccc21 (stereo not given),-30,-3,1,1
SMILES,HTR5A inv ctr,OPRM1-OPRD1 inv,HTR5A ag,OPRM1-OPRD1 ag
Cc1ccc(-n2c(=O)c3ccc(C(=O)NCc4ccco4)cc3n(Cc3ccccc3C#N)c2=O)cc1,37*,35*,-10,-7
CN(CCNC(=O)CN1C(=O)CSc2ccc(S(=O)(=O)N3CCCC3)cc21)Cc1ccccc1,13,0,-4,0
COc1ccc(C(=O)N/C(=C\c2cn(S(=O)(=O)N(C)C)c3ccccc23)C(=O)NCCCN2CCOCC2)cc1,-2,7,6,-1
CCCc1nnc(NC(=O)CCC(=O)N2CCCCC2CC)s1 (stereo not given),-15,12,9.9*,-2
COc1ccc(C(CNC(=O)C2CC2)N(C)C)cc1 (stereo not given),12,4,-5,-1
Cc1oc2ccc(O)cc2c1C(=O)c1ccc([N+](=O)[O-])cc1,-30,-23,3,4
CCCCN1CC(COCc2ccccc2)Oc2cccc(Oc3ccc(F)cc3)c2S1(=O)=O (stereo not given),-18,5,5,-1
COc1ccc(NC(=O)CN(C)C(=O)CSc2ccc(Br)cc2)cc1,-3,15,1,-4
Cc1ccccc1Nc1nc(N)nc(C)c1Br,-7,7,2,-1
O=C(O)c1cccc(N2C(=O)C3CC=C(Cl)CC3C2=O)c1 (stereo not given),-30,6,11*,-1
OCCN1CCN(c2ncnc3c2c(-c2ccccc2)cn3-c2ccc(F)cc2)CC1,44*,45*,-17,-10
CCS(=O)(=O)N1Cc2ccccc2CC1C(=O)N(C)CC(=O)Nc1cccc(F)c1 (stereo not given),12,6,9.9*,-1
COc1ccc2sc(-c3ccc(S(C)(=O)=O)cc3)c(C#CCO)c2c1,-30,-33,12,6
O=C(CN(c1ccc(F)cc1)S(=O)(=O)c1ccccc1)NC1CCCCCC1,-4,17,0,-3
COc1cc(C(=O)OCC(=O)c2ccc(S(=O)(=O)N3CCCCC3)cc2)cc(OC)c1OC,1,31,-3,-8
C/C=C(\C)CN1CCC(n2nccc2NC(=O)CCOc2ccccc2)CC1,-6,3,4,-1
COc1ccc(NS(=O)(=O)c2cc(C(=O)O)ccc2C)cc1,-29,5,12*,-1
CCCCn1c(SCC(=O)Nc2sc3c(c2C(N)=O)CCC3)nnc1-c1ccccc1,-25,-13,14*,2
Cc1c(CCOC(=O)c2cc([N+](=O)[O-])cc([N+](=O)[O-])c2)sc[n+]1CC(=O)c1ccccc1,-18,-25,6,5
CC(C)Oc1ccccc1-c1nc(SCC(=O)O)n[nH]1,-43,-22,12*,4
CC1=[N+](C)c2ccc3ccccc3c2C1(C)C,-37,-69,13*,9
CC(=O)N1CCN(C(=O)COC(=O)/C=C/c2ccc(C(F)(F)F)cc2)CC1,22,10,14*,-3
CCCCCCC(NC(=O)c1ccc(C)cc1)C(=O)O (stereo not given),2,15,-1,-3
Cc1ccc(C(C)NC(=O)c2cc3cc(Br)ccc3oc2=N)cc1 (stereo not given),-8,3,1,-1
CC(C)(C)c1ccc(C(=O)OCC(=O)NC2CC2)cc1,5,9,-2,-2
CCOc1cc(N2CCOCC2)c(OCC)cc1NC(=O)COc1ncnc2ccccc12,-8,7,-5,-2
CC(c1ccccc1)n1cc(C(=O)NCC2COc3ccccc3O2)nn1 (stereo not given),-37,-4,12*,1
CC(C)Oc1ccc(C(=O)Nc2ccc(Cl)c(S(=O)(=O)Nc3ccc(Cl)cc3)c2)cc1,1,-68,12*,13
Cc1nn(-c2ccc(F)cc2)c2sc(C(=O)N3CCCCCC3)cc12,-8,5,-3,-1

# Compound activity: PubChem, The Scripps Research Institute Molecular Screening Center
